Bioassay records from PubChem BioAssay.
This is a sample that favours compounds with a hit; in the whole collection about 2.4% have one here.
MCL1 BIM primary – MCL1-BIM-BH3 interaction inhibition (human); GST-MCL1 / FITC-Bim-BH3 fluorescence polarization; inhibition, % at 10.9 µM; 320,000 tested, 0.68% active; Q07820; AID 2057;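 active means inhibition above the mean inhibition of all tested compounds plus 3 SD, set per campaign, cut at about 40% in these data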;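 further: 0% = DMSO wells and 100% = unlabeled Bim-BH3 peptide control; higher means more loss of mP so more displacement of Bim peptide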
Target sequence (Q07820 whole entry, looked up): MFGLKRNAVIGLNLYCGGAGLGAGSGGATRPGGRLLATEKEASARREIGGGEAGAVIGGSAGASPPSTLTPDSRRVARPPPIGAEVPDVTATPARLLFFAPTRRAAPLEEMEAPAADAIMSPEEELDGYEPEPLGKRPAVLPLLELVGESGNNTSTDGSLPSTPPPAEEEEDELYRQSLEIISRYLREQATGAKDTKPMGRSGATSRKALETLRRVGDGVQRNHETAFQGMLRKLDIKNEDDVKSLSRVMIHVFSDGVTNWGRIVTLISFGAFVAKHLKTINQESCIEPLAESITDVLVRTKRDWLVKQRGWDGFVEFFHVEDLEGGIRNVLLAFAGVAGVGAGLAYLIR
Mcl-1 Bim block – inhibitors of Bim-Mcl-1 interaction, human; 190,000 tested, 0.1% active; AID 1009; inhibition, % at 10 µM; Q07820; Bead-based flow cytometry, Bim peptide-Mcl-1 binding; in the data active means inhibition above about 40%;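 further: 0% = no compound tracer wells and 100% = peptide blocker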
Mcl1 Noxa PPI – Mcl-1/Noxa interaction inhibition | TR-FRET Mcl-1/Noxa peptide binding, 2 h | inhibition, % at 21.7 µM | 220,000 tested, 1.5% active;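 active means compounds that cut the protein-peptide binding signal by more than 50% relative to plate controls in a single-dose test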;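 further: His-tagged Mcl-1 with rhodamine Noxa BH3 peptide and terbium anti-His antibody; 0% = Mcl-1 plus Noxa peptide wells and 100% = peptide-only wells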
TNF death inh – TNF-alpha cell death inhibition in Jurkat FADD-/- cells | Jurkat FADD-/- TNF necroptosis rescue, ATP luminescence, 24 h; 0 = TNF only, 100 = no-TNF cells | activation (protection from cell death), % at 10 µM | 220,000 tested, 0.068% active | AID 463075;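 active means activation, meaning protection from cell death, of at least 50% relative to plate controls; inactive means activation below 50%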;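 further: necroptosis triggered by 40 ng/mL TNF-alpha added together with compound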
L929 necroptosis – blocks zVAD induced death of L929 cells. viability rescue, % at 10 µM. 220,000 tested, 0.38% active. L929 zVAD necroptosis rescue, ATP luminescence, 24 h; with zVAD 60 µM;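 active means activation, scaled between plate controls, above about 75%, limit read from the data; inactive means activation under that limit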;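 further: 0% = zVAD with DMSO and 100% = DMSO alone without zVAD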
Mcl1-Bid inh – Mcl-1/Bid interaction inhibition; Q07820; TR-FRET Mcl-1/Bid-Dy647 peptide binding, 1536-well; inhibition, % at 21.7 µM; 220,000 tested, 0.97% active; AID 1021;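 active means compounds that cut the binding signal by more than half at the single screening dose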;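 further: His-tagged Mcl-1 with europium anti-His antibody binding Bid BH3 peptide; 0% = Mcl-1 plus peptide wells and 100% = peptide-only wells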
Numbers without * were called inactive; x = not tested or not shown.

SMILES	MCL1 BIM primary	Mcl-1 Bim block	Mcl1 Noxa PPI	TNF death inh	L929 necroptosis	Mcl1-Bid inh
COc1cc(/C=C2\SC(c3ccc(C)cc3)=NC2=O)cc(OC)c1O	-98	-3	51*	-12	0	-23
CC1CC(C)CN(C(=O)CCNC(=O)Cn2ccc3ccccc3c2=O)C1 (stereo not given)	0	x	x	x	x	x
Cc1ccc(C(=O)N2CCn3c(C)ccc3C2C)cc1 (stereo not given)	42*	-2	-6	2	4	-25
O=C(c1ccc(COc2ccccc2Cl)o1)N1CCN(c2ccccc2)CC1	3	0	16	2	2	-9
O=C(c1cccc(Cl)c1)N1CCCc2ccccc21	1	x	x	x	x	x
O=[N+]([O-])c1cccc(S(=O)(=O)NCC2CCCO2)c1 (stereo not given)	4	51*	-13	2	0	-20
CCOC(=O)N1CC=C2C(C#N)=C(N)C(C#N)(C#N)[C@H](c3ccc(OCC)c(OCC)c3)[C@H]2C1	3	0	15	-9	0	-29
CC(=O)Nc1ccc(S(=O)(=O)NCCC(=O)OCc2csc(CC(=O)Nc3ccccc3C)n2)cc1	-7	x	x	x	x	x
COC(=O)/C(=C\Nc1ccc(Oc2ccc(F)cc2F)nc1)NC(=O)c1ccccc1	0	x	4	0	0	-3
O=C(Cn1c(O)c(/C=C2\C=Nc3ccccc32)sc1=O)N1CCOCC1	9	3	1	0	0	-21
O=C(/C=C/N1CCOCC1)c1cc2ccccc2o1	-18	2	6	1	4	75*
Clc1cccc(Cl)c1Cn1ccc(C2CC2)n1	4	0	7	97*	2	-13
Cc1cc(C)nc(Nc2ccccc2F)n1	-6	x	x	x	x	x
CCc1nc2nc(C)c(NS(=O)(=O)c3ccc(C4CCCCC4)cc3)c(=O)n2[nH]1	-5	x	x	x	x	x
CSc1ccc(CCNS(=O)(=O)c2csc(C(N)=O)c2)cc1	6	x	x	x	x	x
CCOc1ccccc1Nc1nnc(Cc2ccccc2Cl)c(=O)[nH]1	13	-8	25	0	0	53*
O=C(COC(=O)c1ccc(F)cc1Cl)NC(=O)NC1CCCC1	-4	x	x	x	x	x
O=C(c1ccc(Cn2cnnn2)cc1)N1CCCC(Nc2ccc(F)c(F)c2)C1 (stereo not given)	18	x	x	x	x	x
CCCC(=Nc1ccc(N)cc1)C1=C(O)C(C(=O)OC)C(C)(C)CC1=O (stereo not given)	49*	1	18	1	-1	-9
Cc1ccc(S(=O)(=O)N2CCOCC2)cc1NC(=O)CN1CCN(c2ccc(O)cc2)CC1	16	-1	52*	1	1	-157
CC(Oc1ccccc1)C(=O)Nc1nnc(S(=O)(=O)Nc2ccccc2)s1 (stereo not given)	7	x	x	x	x	x
Cc1ccc(C(=O)Nc2nnc(NC(=S)Nc3ccccc3)s2)cc1	9	-3	-27	3	-1	-28
Cc1cccc(NC2=Nc3ccccc3N3C2=Nc2c(c(C)nn2-c2ccccc2)C3c2ccc(O)c(O)c2)c1 (stereo not given)	42*	4	63*	-10	0	-29
COc1ccc(CNC[C@@H](CCCCN(C)Cc2ccc(OC)cc2)N2C[C@H](c3ccccc3)N(CCc3ccc(Cl)c(Cl)c3)C(=O)C2=O)cc1	-8	-4	21	-16	-4	6
COc1ccc(-c2nn(-c3ccccc3)cc2/C=N/Nc2ccc(S(N)(=O)=O)cc2[N+](=O)[O-])cc1OC	-6	0	51*	-4	-1	-57
SMILES	MCL1 BIM primary	Mcl-1 Bim block	Mcl1 Noxa PPI	TNF death inh	L929 necroptosis	Mcl1-Bid inh
CCCCN(C(=O)CN1CC(C)OC(C)C1)c1c(N)n(CC(C)C)c(=O)[nH]c1=O (stereo not given)	-18	-4	18	1	1	-17
COC(=O)/C=C1/SC(=Nc2ccc(C)cc2C)NC1=O	3	0	21	-5	0	98*
Cc1ccc(CSc2nnc([C@@H]3CCCN3)o2)cc1	10	-1	50	0	0	63*
NC(N)=NS(=O)(=O)c1ccc(NC(=S)NC(=O)c2ccncc2)cc1	14	x	x	x	x	x
O=C(N/N=C/c1cc2c3c(c1O)CCCN3CCC2)c1ccccc1O	x	21	14	-10	61	-54
CC(=O)Nc1ccc(-c2csc(NC(=O)c3ccc(C)o3)n2)cc1	-3	-4	x	-4	1	-3
O=C(COC(=O)CSc1ccc([N+](=O)[O-])cc1)NCc1ccco1	5	x	x	x	x	x
Cc1cc2c(c(=O)o1)C(c1ccc([N+](=O)[O-])o1)C(C#N)=C(N)O2 (stereo not given)	47*	x	2	-1	-1	-26
O=C(Cc1ccc(Br)cc1)Nc1ccc(S(=O)(=O)Nc2ncccn2)cc1	6	x	x	x	x	x
COC(=O)c1c(C)nn(-c2ccc(F)c(Cl)c2)c1-c1cc(C)on1	-2	x	-10	-5	-1	-11
O=C(Cc1cccs1)N/N=C/C=C\c1ccco1	39	-2	90*	2	-1	-17
CN(C)S(=O)(=O)c1cccc(NC(=O)c2ccc(COc3ccccc3)cc2)c1	-16	x	x	x	x	x
COc1cc2[nH]c(C(=O)NCc3ccccc3)cc2c(OC)c1OC	-2	x	x	x	x	x
CN(C)CCOc1ccc(C(C)(C)c2ccccc2)cc1	-1	-1	26	1	-1	65*
CN(C)c1ccc(NS(=O)(=O)c2ccc(Cl)cc2)cc1	12	0	61*	3	1	-9
CCN1CCN(Cc2ccc(NC(=O)c3cc(NC(=O)c4cncc(-c5ccc(C#N)cc5)c4)cc(OC)c3)cc2C(F)(F)F)CC1	-13	x	-185	-26	80*	-85
Cc1ccc([N+](=O)[O-])c(C(=O)N/N=C/c2cccs2)c1	8	x	4	0	1	-34
Cc1ccnc(NC(=O)c2ccc(S(=O)(=O)N3CCCCCC3)cc2)c1	-3	x	x	x	x	x
CCOc1ccc2nc(SCC(=O)N3c4ccccc4Sc4ccccc43)c(C#N)cc2c1	1	42*	-196	0	5	-120
COc1cc(C)c(Cl)cc1S(=O)(=O)N(C)C	8	4	0	-2	1	5
CC1CCCC(C)N1C(=O)COC(=O)Cc1ccc(F)cc1 (stereo not given)	0	x	x	x	x	x
Cc1cccc(-n2c(SCC(=O)Nc3nnc(C)s3)nnc2-c2ccoc2C)c1	4	-8	-4	-3	-1	67*
CC(C)N(C(=O)CSc1nnnn1-c1ccc2c(c1)OCO2)C(C)C	-10	-3	-1	1	11	65*
O=C1CCCC(=O)N1c1ccc(O)cc1	3	-2	2	1	2	-24
Cc1ccc(CNC(=O)c2ccc3nc4[nH]c5ccccc5c4nc3c2)cc1	x	0	15	3	7	68*
SMILES	MCL1 BIM primary	Mcl-1 Bim block	Mcl1 Noxa PPI	TNF death inh	L929 necroptosis	Mcl1-Bid inh
Cc1nn(C)c(=O)n1N(C)c1ncc(C(F)(F)F)cc1Cl	4	1	7	-1	0	-18
COc1ccc(-c2c(=O)n(OCc3ccccn3)c3ccccc3[n+]2[O-])cc1OC	-2	-4	54*	-2	1	-20
COc1ccc(Cl)cc1Nc1nc(-c2sc(NC(=O)c3ccccc3)nc2C)cs1	-16	-2	32	-3	1	70*
Cc1ccc(S(=O)(=O)N2CCN(c3nn(C)c(=O)n(C)c3=O)CC2)cc1C	-5	x	x	x	x	x
CCOC(=O)c1c(CSc2ccsc2)n(C)c2cc(Br)c(O)c(CN(C)C)c12	13	x	60*	5	1	-124
O=C(OC1CCc2ccccc2C1=O)c1ccccc1O (stereo not given)	4	0	6	0	0	54*
